Laboratory results: PubChem BioAssay AID1259341 (Broad Institute, 2017)
Values without a mark were called inactive.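 How the source made its calls: active means activity change under -35% in any replicate well, with more than 20 beads read in that well; inactive means the rest.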

Biological target: Caspase recruitment domain-containing protein 9 (Homo sapiens) + E3 ubiquitin-protein ligase TRIM62 (Homo sapiens) (UniProt Q9H257+Q9BVG3)
Experiment: CARD9/TRIM62 protein interaction inhibitors – cell lysate, HEK293FT lysates, Luminex bead ELISA, primary screen (AID 1259341);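 further: PE anti-Flag signal of Flag-CARD9 captured by myc-TRIM62 beads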
Conditions: PE fluorescence, active compounds read low, concentration not given here

Caspase recruitment domain-containing protein 9 (Homo sapiens) + E3 ubiquitin-protein ligase TRIM62 (Homo sapiens), sequence (Q9BVG3 whole entry, looked up, the tested form may be a part): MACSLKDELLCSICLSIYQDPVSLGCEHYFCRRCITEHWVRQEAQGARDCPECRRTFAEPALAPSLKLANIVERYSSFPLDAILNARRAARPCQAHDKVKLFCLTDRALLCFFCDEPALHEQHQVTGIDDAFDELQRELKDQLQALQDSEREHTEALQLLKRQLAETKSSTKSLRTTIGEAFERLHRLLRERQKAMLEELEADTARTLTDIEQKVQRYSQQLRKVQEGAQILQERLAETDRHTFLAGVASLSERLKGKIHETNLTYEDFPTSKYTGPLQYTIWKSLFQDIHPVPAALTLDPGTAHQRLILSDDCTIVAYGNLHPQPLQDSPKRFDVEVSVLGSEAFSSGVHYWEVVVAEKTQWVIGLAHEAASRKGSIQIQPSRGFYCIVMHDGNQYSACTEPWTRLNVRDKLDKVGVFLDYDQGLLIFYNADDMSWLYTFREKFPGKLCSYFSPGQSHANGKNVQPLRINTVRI
Caspase recruitment domain-containing protein 9 (Homo sapiens) + E3 ubiquitin-protein ligase TRIM62 (Homo sapiens), sequence (Q9H257 whole entry, looked up, the tested form may be a part): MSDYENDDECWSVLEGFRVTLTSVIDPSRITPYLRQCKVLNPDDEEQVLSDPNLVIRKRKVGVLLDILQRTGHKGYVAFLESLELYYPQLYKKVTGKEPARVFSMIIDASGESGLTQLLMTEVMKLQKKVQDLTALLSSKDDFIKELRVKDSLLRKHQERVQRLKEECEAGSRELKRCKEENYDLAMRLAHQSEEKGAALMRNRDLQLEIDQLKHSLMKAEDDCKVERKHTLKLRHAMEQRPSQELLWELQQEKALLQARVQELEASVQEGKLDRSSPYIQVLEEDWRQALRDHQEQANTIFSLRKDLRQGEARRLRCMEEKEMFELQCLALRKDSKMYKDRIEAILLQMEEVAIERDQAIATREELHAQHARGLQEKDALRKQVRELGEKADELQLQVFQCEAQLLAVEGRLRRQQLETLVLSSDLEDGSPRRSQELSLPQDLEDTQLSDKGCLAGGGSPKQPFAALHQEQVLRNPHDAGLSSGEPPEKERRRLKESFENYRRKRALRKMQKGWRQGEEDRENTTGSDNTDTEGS

| SMILES | activity change, negative = inhibition [%] |
| --- | --- |
| O=C(Nc1ccc2oc(-c3ccncc3)nc2c1)c1ccc2c(c1)OCO2 | -8.29 |
| OCc1ccc(O)c2ncccc12 | -35 |
| CCC12CCCN3CCc4c(n(c5ccccc45)C(O)(C(=O)OC)C1)C32 (stereo unspecified) | -2.25 |
| CC1(C)Cc2c(c(N3CCOCC3)nc3sc(C(=O)NCc4ccco4)c(N)c23)CO1 | -2.46 |
| CCOC(=O)/C=C/S(=O)(=O)c1ccc(NC(C)=O)cc1 | -8.13 |
| O=C(COC(=O)CCC(=O)c1cccs1)NCc1ccco1 | 0.961 |
| O=S(=O)(Nc1nc2ccccc2nc1NCc1ccco1)c1ccccc1 | 1.68 |
| CCc1cc2c(=O)n(Cc3ccco3)c(SC)nc2s1 | 1.18 |
| CC(CCc1ccco1)N(C)S(=O)(=O)c1ccc2[nH]c(=O)ccc2c1 (stereo unspecified) | 3.38 |
| Cc1ccsc1[C@@H]1CCN(Cc2ccc(-c3ccn[nH]3)o2)C[C@H]1O | 0.0372 |
| CC(C)=CCC(C#N)(CC=C(C)C)C(=O)O | 8.02 |
| CN(Cc1ccco1)S(=O)(=O)c1nnc(NC(=O)c2ccccc2)s1 | 13.7 |
| O=C(Nc1ncccc1O)c1ccc(OCC2CCCO2)cc1 (stereo unspecified) | 2.58 |
| CCOc1ccc(CNc2nc(-c3nnc(-c4ccc(F)cc4)o3)nc3ccccc23)cc1 | 14.1 |
| O=C(Nc1ccc(OCC(=O)N2CCOCC2)cc1)c1cncc(Br)c1 | -1.75 |
| C[C@H](CO)N1C[C@H](C)[C@@H](CN(C)C(=O)C2CCCCC2)OCCCC[C@H](C)Oc2ccc(NS(=O)(=O)c3cccs3)cc2C1=O | 6.34 |
